The list is not random: actives were taken first. Their share in the collection is about 4.1%.
CaV13 FRET inh = Primary screen for inhibitors of IQ motif and Ca2+-dependent inactivation inhibitor domain binding in CACNA1D, Förster resonance energy transfer in living cells, …. HEK cells, CFP/YFP FRET ICDI-IQ, plate reader, 10 min; percent FRET-ratio fall versus neutral wells. inhibition, % at 12.3 µM. hit rate 0.098% among 340,000. AID 743397;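 active = mean replicate inhibition of at least 30% and at least 1% of replicates passing that level; inconclusive = only one of the two criteria is met; inactive = neither criterion is met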
ALR inh = inhibitors of human ALR sulfhydryl oxidase, primary screen, biochemical, H2O2 detection, HRP-luminol luminescence, single point; FAD-linked sulfhydryl oxidase ALR (Homo sapiens), P55789; purified ALR, DTT oxidation; hit rate 3.8% among 290,000; inhibition, % (concentration not given with the values);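 active = mean replicate inhibition above about 79%, with every replicate also reaching it, limit read from the data; inconclusive = only one of the two criteria met; inactive = mean below limit and not every replicate reaching it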
M18AAP inhibitor = PfM18AAP inhibitors, malaria aminopeptidase, primary screen, biochemical, QFRET, recombinant enzyme; AID 1822, 2009; inhibition, % at 7.35 µM; hit rate 1.2% among 290,000; M18 aspartyl aminopeptidase (Plasmodium falciparum 3D7); H-Glu-NHMec fluorogenic cleavage;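 active = inhibition above the campaign mean inhibition over all tested compounds plus 3 SD, cut at about 28% in these data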
IDE cell inh = human IDE inhibitors in live cells, primary screen, fluorescence polarization, HEK cells, FAbetaB substrate; Insulin-degrading enzyme (Homo sapiens), P14735; FAbetaB cleavage; inhibition, % at 5.59 µM; AID 434962, 2010; hit rate 0.41% among 320,000;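 active = percent inhibition above the average of all tested compounds plus 3 SD, set per screening campaign, cut at about 16% in these data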;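 also: IDE supplied by intact live HEK cells; FP after avidin binding of uncleaved biotin substrate so inhibition keeps polarization high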
PolyA inhibitor = polyadenylation inhibitors in yeast reporter cells, primary screen, luminescence, S. cerevisiae; S. cerevisiae SKY197-pL101 polyadenylation reporter, beta-gal luminescence; efflux-impaired pdr1/pdr3 knockout yeast; score 100 = 6 SD above DMSO; hit rate 0.02% among 300,000; activity score, % at 12 µM;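 active = lowest replicate activity score at least 50, where 100 means six control SD above control mean; inconclusive = lowest score under 50 but half or more replicates reach 50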;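 also: yeast exposed to compound for 9 h at 30 °C; higher score means more reporter readthrough which indicates perturbed polyadenylation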
IDE cell activ = human IDE activators in live cells, primary screen, fluorescence polarization, HEK cells, FAbeta-B substrate; Insulin-degrading enzyme (Homo sapiens), P14735; FAbeta-B cleavage; 0% vehicle, 100% cell-free pure enzyme wells; activation, % at 5.96 µM; hit rate 0.073% among 340,000;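 active = activation above the mean of all tested compounds plus 3 SD, set per screening campaign, cut at about 17% in these data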
Each line names hits and unclear results; the compound was inactive in the other large screens.

COc1ccccc1Cc1c(C(C)(C)C)nc2ccc(C)cn12	none (no result: ALR inh, M18AAP inhibitor, IDE cell inh, PolyA inhibitor, IDE cell activ)
Cc1[nH]n(C(N)=S)c(=O)c1N=Nc1cc(-c2ccc(Br)cc2)[nH]n1	ALR inh 98.5 (no result: IDE cell activ)
O=C(Cn1cnc2ccccc21)N/N=C/c1ccccn1	ALR inh 99.4
Cc1oc2cc(O)ccc2c(=O)c1Oc1ccccc1	none (no result: CaV13 FRET inh)
O=[N+]([O-])c1ccc(Cl)cc1CNc1ccc(F)c(F)c1	none
CC(C)OCCCn1c(=N)c(C(N)=S)cc2c(=O)n3ccccc3nc21	CaV13 FRET inh 45
CCOC(=O)CCS(=O)(=O)c1ccc(-c2ccc(S(=O)(=O)CCC(=O)OCC)cc2)cc1	none
CCOc1ccc(C(=O)CCC(=O)N2CCN(c3ccc(O)cc3)CC2)cc1	ALR inh inconclusive (no result: M18AAP inhibitor, PolyA inhibitor)
Cc1ccc(CNC(=O)Nc2ccc(F)cc2F)n1C	M18AAP inhibitor 30.3 (no result: IDE cell inh)
CC(C)(C)C(O)C(Cc1ccccc1Cl)n1cncn1 (stereo unspecified)	none
CCN(CC)c1ccc2c(Cl)c(Br)c(=O)oc2c1	none (no result: CaV13 FRET inh)
COc1ccc(NC(=O)Nc2nnc(Cc3ccc(F)cc3)s2)cc1	none (no result: IDE cell inh)
COc1ccccc1CNCC(=O)Nc1ccccc1-n1cccc1	none
COc1ccc(N2C(=O)CSC2c2ccc([N+](=O)[O-])cc2)cc1 (stereo unspecified)	ALR inh 98.0
COC(=O)CN(C)C(=O)c1cccc(OC2CCN(S(=O)(=O)N(C)C)CC2)c1	none
CC12CCC(=O)N1C(C(=O)Nc1cc(Cl)ccc1N1CCCC1)CS2 (stereo unspecified)	ALR inh 86 (no result: M18AAP inhibitor, PolyA inhibitor)
CC1=CC(=C(C#N)c2nc3ccccc3s2)C=C(C)N1CC1CCCO1 (stereo unspecified)	ALR inh 95
CC(C)(C)OC(=O)CNC(=O)c1[nH]cnc1C(=O)NC(c1ccccc1)c1ccccc1	none (no result: ALR inh)
COc1ccccc1-c1noc(CCC(=O)NC2CCCCC2)n1	none (no result: CaV13 FRET inh)
Cc1cccc2sc(NC(=O)c3ccc(Cl)s3)nc12	ALR inh 96.7
O=C(Nn1cnnc1)C1CCCN1S(=O)(=O)c1ccc(F)cc1 (stereo unspecified)	none (no result: CaV13 FRET inh)
O=C(c1cccs1)N1CCN(c2cc(Cl)ccc2Cl)CC1	none
CC(C)NC(=S)N1CCN(c2ncccn2)CC1	none
CC(C)(C)c1ccc(-c2nc3cc(N)ccc3o2)cc1	ALR inh 99
CCOC(=O)C(C(=O)OCC)C(C)C#CCN1CCCCC1 (stereo unspecified)	none (no result: CaV13 FRET inh)
O=C(O)c1cccc2c1C(=O)c1ccc(-c3ccc(F)cc3OCc3ccccc3)cc1S2(=O)=O	ALR inh 98.3 (no result: CaV13 FRET inh, M18AAP inhibitor, PolyA inhibitor)
O=C(Cc1ccccc1)NCc1n[nH]c(=S)n1-c1ccccc1	none
O=C(NC(=S)Nc1cccc2cc(O)ccc12)c1ccco1	ALR inh 94.5
CCn1c(=N)c(S(=O)(=O)c2ccc(C)cc2)cc2c(=O)n3ccccc3nc21	none (no result: IDE cell activ)
COc1cc(NC(=O)N2CCNC2=O)cc(C(=O)Nc2cccc(C(F)(F)F)c2)c1	IDE cell activ 38 (no result: M18AAP inhibitor)
Cc1ccc(NC2CCCN(C(=O)CCCN3CCCCC3=O)C2)cc1C (stereo unspecified)	ALR inh 99
O=C(Nc1cccc(F)c1)c1cc(S(=O)(=O)N2CCC3(CC2)OCCO3)ccc1F	none (no result: IDE cell activ)
CCC(Sc1nc2ccccc2s1)C(=O)Nc1nnc(C)s1 (stereo unspecified)	ALR inh 98
CCN(CC)c1ccc(/C=N/N2CCN(c3ccccc3OC)CC2)cc1	ALR inh 99
O=C(NC(=S)NCCCN1CCOCC1)c1ccc([N+](=O)[O-])cc1	none
C=CCn1c(SCC(=O)Nc2ccc(NC(=O)c3ccco3)c(OC)c2)nnc1-c1ccncc1	ALR inh 99
COc1cccc(CN(C)C(=O)CSCC(=O)Nc2cccc(C)c2)c1OC	ALR inh 92 (no result: M18AAP inhibitor, PolyA inhibitor)
NC(=O)CSc1nc2ccccc2c(=O)n1Cc1ccco1	none
Cc1ccc(-c2nc(=S)c3c(n2Cc2cccnc2)CC(C)(C)OC3)cc1	none
O=C(O)c1ccc(N=Nc2c(O)ccc3ncccc23)cc1	ALR inh inconclusive, IDE cell activ 39.0
